Screens from PubChem BioAssay.
Many of the other results were omitted from the sample, so hits are more common in it than they were.
GluA2 TARP mod = modulators of AMPA receptor GluA2-stargazin complexes; HEK293 GluA2+stargazin, membrane potential dye (FDSS), glutamate EC50; hits were called plate by plate, in both directions; calls only at 30 µM; hit rate 3.5% among 40,000;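 active means any of four per-well response measures lying three or more SD from its plate-wide compound average, in either direction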
Target sequence (O88602 whole entry, looked up): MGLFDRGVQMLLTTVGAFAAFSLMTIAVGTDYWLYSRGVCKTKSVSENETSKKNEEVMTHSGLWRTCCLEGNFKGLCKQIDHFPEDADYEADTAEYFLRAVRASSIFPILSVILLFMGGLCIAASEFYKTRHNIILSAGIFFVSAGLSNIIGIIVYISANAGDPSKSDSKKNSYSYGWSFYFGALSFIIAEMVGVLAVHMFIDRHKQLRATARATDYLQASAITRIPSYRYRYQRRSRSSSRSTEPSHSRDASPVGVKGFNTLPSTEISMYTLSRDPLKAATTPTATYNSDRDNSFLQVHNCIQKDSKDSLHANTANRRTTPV
Target sequence (P19491 whole entry, looked up): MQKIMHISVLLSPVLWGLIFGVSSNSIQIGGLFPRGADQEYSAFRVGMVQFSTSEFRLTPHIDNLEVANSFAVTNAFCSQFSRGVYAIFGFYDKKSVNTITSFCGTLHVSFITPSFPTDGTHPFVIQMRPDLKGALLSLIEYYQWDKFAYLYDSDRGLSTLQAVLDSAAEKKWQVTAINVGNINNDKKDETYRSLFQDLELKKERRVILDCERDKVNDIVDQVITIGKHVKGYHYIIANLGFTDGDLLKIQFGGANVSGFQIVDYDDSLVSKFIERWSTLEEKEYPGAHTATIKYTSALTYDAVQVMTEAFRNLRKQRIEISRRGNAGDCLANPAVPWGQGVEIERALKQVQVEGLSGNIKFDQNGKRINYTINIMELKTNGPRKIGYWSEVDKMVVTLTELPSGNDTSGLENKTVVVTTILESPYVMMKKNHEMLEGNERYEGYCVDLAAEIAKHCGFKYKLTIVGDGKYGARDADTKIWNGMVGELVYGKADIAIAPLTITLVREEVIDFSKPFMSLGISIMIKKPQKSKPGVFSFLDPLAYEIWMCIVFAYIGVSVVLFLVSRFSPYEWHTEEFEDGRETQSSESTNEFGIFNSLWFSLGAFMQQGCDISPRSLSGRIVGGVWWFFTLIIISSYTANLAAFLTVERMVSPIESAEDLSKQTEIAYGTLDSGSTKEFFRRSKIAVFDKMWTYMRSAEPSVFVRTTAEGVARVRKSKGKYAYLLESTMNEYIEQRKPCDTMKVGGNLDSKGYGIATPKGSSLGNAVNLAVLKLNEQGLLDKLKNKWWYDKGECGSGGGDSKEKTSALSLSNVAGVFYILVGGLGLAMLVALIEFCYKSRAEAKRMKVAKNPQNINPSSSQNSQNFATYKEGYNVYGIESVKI
GIRK2 activator = Activators of human GIRK2-containing channels | activation (% efficacy), % for hits at 37.5 µM | 34,000 tested, under 10 active | HEK293 GIRK2/NPY4 cells, thallium flux fluorescence | P48051;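 active means primary screen hit, no activity in plain HEK293 cells, and in GIRK2-only cells above 5% efficacy rising with concentration; inactive means the rest, including fluorescent compounds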;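 further: efficacy is normalized control-subtracted fluorescence 15 s after thallium addition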
A number is an active result; . = inactive; / = not tested or not shown; + = active, no number; [ ] = another dose, or the depositor's remark.

SMILES	GluA2 TARP mod	GIRK2 activator
Cc1ccc(OCC(O)Cn2c(N3CCN(C)CC3)nc3c2c(=O)n(C)c(=O)n3C)cc1C (stereo not given)	+	/
COc1ccccc1CNC(=O)C(=O)NCCC1CCCCN1S(=O)(=O)c1ccc(F)cc1 (stereo not given)	.	/
CCOC(=O)c1sc(NC(=O)C2CCCN2S(C)(=O)=O)c(C(=O)OCC)c1C (stereo not given)	.	.
O=C(Cc1cc(-c2ccc(F)cc2F)on1)Nc1ccon1	.	.
COc1ccc(CCC(=O)Nc2sc(SCC(N)=O)nc2-c2ccccc2)cc1	.	.
COc1coc(C(=O)Nc2ccc(F)c(F)c2)cc1=O	+	.
CCSc1nnc(-c2cn(C)nc2OC)n1C	.	.
Cc1ccccc1C(=O)N1CCC2(CC1)CC(=O)c1ccccc1O2	+	/
CCOC(=O)c1cn[nH]c1S(=O)(=O)Nc1ccc(C)cc1Cl	.	.
CCNC(=O)Cc1csc(SCC(=O)c2ccc(OC)cc2)n1	/	.
O=C(Cn1c(=O)n(C2CC2)c(=O)c2nscc21)Nc1ccc(F)c(Cl)c1	+	.
O=C(CCc1ccccc1)NCCC(O)c1ccccc1 (stereo not given)	+	.
CC(C)N1CCc2c(sc(NC(=O)c3nc4ccccc4s3)c2-c2nc3ccccc3s2)C1	.	/
Cc1nccn1CC1CCN(S(=O)(=O)c2cccc(F)c2)CC1	.	.
COc1cccc(COc2coc(C(=O)Nc3ccc(C)c(F)c3)cc2=O)c1	.	.
COc1cc(C(C)=O)ccc1OCC(=O)Nc1ccc(-c2cn3ccsc3n2)cc1	.	.
Cc1noc(C2CN(S(=O)(=O)c3cccs3)C2)n1	.	.
O=C(NCC(O)(c1ccco1)C1CC1)Nc1ccccc1C(F)(F)F (stereo not given)	.	.
CC(=O)Nc1sc2c(c1-c1nc3ccccc3s1)CCC(C)C2 (stereo not given)	.	/
NC(=O)C1CCN(C(=O)c2csc(Nc3ccc(OC(F)F)cc3)n2)CC1	.	.
O=C(Cc1cccs1)N1CCN(c2cc(N3CCCC3)ncn2)CC1	+	.
COC(=O)c1ccc(C)c(-n2c(N)c(C(N)=O)sc2=S)c1	.	.
O=C(O)CCN1CCN(Cc2ccccc2)CC1	.	.
CCN(CC)C(=O)Cn1cc(C(=O)C(=O)N(Cc2ccccc2)C(C)C)c2ccccc21	+	/
O=C(NCc1ccc2c(c1)OCO2)C(=O)NCC1CCN(C2CCCC2)CC1	.	.
SMILES	GluA2 TARP mod	GIRK2 activator
CC1CCN(c2nc3c(c(=O)[nH]c(=O)n3C)n2CC(O)COc2ccc(Cl)cc2)CC1 (stereo not given)	.	/
O=C(NCc1ccc(F)cc1)NC1CCCC(O)C1 (stereo not given)	.	.
COc1ccc(NC(=O)c2ccc(=O)n(CC(=O)Nc3cc(C(F)(F)F)ccc3Cl)n2)cc1	.	.
Cc1cc(C)c(S(=O)(=O)N2CCN(S(=O)(=O)N3CCCC3)CC2)c(C)c1	.	.
CCCn1c(C2CC(=O)N(c3ccc(C)c(Cl)c3)C2)nc2ccccc21 (stereo not given)	.	/
COc1ccc(OC)c(-c2ccc(=O)n(Cc3ccccc3)n2)c1	.	.
CC(=O)N1CCc2c(sc3nc(SCc4cccc([N+](=O)[O-])c4)n(Cc4ccco4)c(=O)c23)C1	+	.
O=C(NCCN1CCOCC1)C(=O)NCC1CCN(Cc2cccs2)CC1	.	.
O=C(NCC1CCN(C(=O)COc2ccccc2)CC1)Nc1ccccc1F	.	.
O=C(NCCOc1ccc2nnc(-c3ccccc3)n2n1)C1CCCC1	.	.
Cc1ccc(OCC(O)Cn2c(N3CCCC3)nc3c2c(=O)n(C)c(=O)n3C)cc1C (stereo not given)	.	/
O=C(Cn1nc(S(=O)(=O)c2ccccc2)ccc1=O)Nc1ccccc1F	.	.
Cc1ccc(C(=O)NCCOc2ccc3nnc(-c4ccccc4)n3n2)cc1C	.	.
CCCn1c(=O)c2c(nc3n(-c4cc(OC)ccc4OC)c(-c4ccccc4)cn23)n(C)c1=O	+	/
COc1ccc(Nc2nc(N3CCCC3)c3ccccc3n2)cc1	+	/
CNC(=O)Cn1nnn(-c2ccc(NC(=O)c3snnc3C)cc2)c1=O	.	.
COc1cc(N2CCN(S(=O)(=O)c3c(C)noc3C)CC2)nc(OC)n1	.	.
COC(=O)c1sccc1S(=O)(=O)N(CC(=O)Nc1cccc(OC)c1)c1ccc(Cl)cc1	+	.
CCCOc1cn(-c2ccc(F)cc2)nc1C(=O)NCCc1ccccc1	.	.
CCN(CC)CCNC(=O)C(=O)Nc1ccc([N+](=O)[O-])cc1	.	/
Cn1c(O)c(N=Nc2nc3c(c(=O)n(C)c(=O)n3C)n2Cc2ccccc2)c(=O)n(C)c1=O	+	/
C=CCn1c(SCC(=O)NCC2CCCO2)nc2scc(-c3ccc(Cl)cc3)c2c1=O (stereo not given)	.	.
O=C(NCCc1ccccc1)C(=O)c1cn(CC(=O)N2CCOCC2)c2ccccc12	+	/
Cc1ccc(OCC(=O)Nc2ccc3c(c2)CCCN3S(=O)(=O)c2ccc(C)cc2)cc1	.	/
Cn1c(=O)[nH]c(=O)c2c1nc(N1CCNCC1)n2CC(O)COc1ccc(Cl)cc1 (stereo not given)	+	/
SMILES	GluA2 TARP mod	GIRK2 activator
Cc1ccc(S(=O)(=O)Nc2ccccc2C)cc1	.	/
O=C(NCC1CCN(C(=O)COc2ccccc2)CC1)Nc1cccc(C(F)(F)F)c1	+	.
CCN1C(=O)N(c2cc(C)ccc2C)C2CS(=O)(=O)CC21 (stereo not given)	.	.
N#Cc1ccccc1NC(=O)CSc1nccnc1N1CCSCC1	.	.
O=C(NCC(c1cccs1)N1CCOCC1)C1CCCCC1 (stereo not given)	+	.
O=C(c1csc(Nc2ccc(OC(F)F)cc2)n1)N1CCCC1	+	.
Cc1cc(N2CC(C)OC(C)C2)nc2ccccc12 (stereo not given)	+	/
O=C(Nc1cc(-c2ccccc2)nn1CCO)c1cccc(Cl)c1	+	.
CCCCS(=O)(=O)N1CCN(c2ccc(-n3nc(C)c(C)c3C)nn2)CC1	.	.
COC(=O)c1ccc(NC(=O)CSc2ccc(NC(=O)c3cccc(F)c3)nn2)cc1	.	.
O=C(CCc1ccccc1)N(CCN1CCOCC1)c1nc2c(F)cccc2s1	.	.
COc1ccc(Br)c(C(=O)NCC2CCN(c3ccccn3)CC2)c1	.	.
COc1ccc(NC(=O)c2ccc(=O)n(Cc3cccc(C(F)(F)F)c3)c2)c(OC)c1	.	.
O=[N+]([O-])c1ccc(Nc2ccc(S(=O)(=O)Nc3nccs3)cc2)c([N+](=O)[O-])c1	.	14%[18.8 µM]
CC(C)n1ccc(C(=O)N(Cc2ccccn2)c2nc3c(Cl)cccc3s2)n1	+	.
O=C(Nc1ccc(CC(=O)N2CCCC2)cc1)c1c(F)cccc1F	.	.
Cc1c(NC(C)c2cc(Cl)ccc2O)c(=O)n(-c2ccccc2)n1C (stereo not given)	+	/
Cc1cc(C)c(S(=O)(=O)Nc2ccc(F)cc2)c(C)c1N(C)S(C)(=O)=O	.	.
Cc1nn(C2CCS(=O)(=O)C2)c(C)c1CC(=O)N1CCN(c2ccccc2F)CC1 (stereo not given)	.	.
O=C(C1CC1)N1CCc2ccc(NS(=O)(=O)c3ccc(Cl)cc3)cc21	.	.
O=C(C1CCCCC1)N1CCN(c2ccc(-c3ccncc3)nn2)CC1	.	.
Cc1cc(Br)c2nc(-c3ccncc3)oc(=O)c2c1	+	.
